# In PubChem BioAssay AID720650 (Broad Institute, 2013):
# Calls of active or inactive are those of the source. No rule for the calls is given here.
# Test: Biochemical counterscreen for C difficile toxins, absence of UDPG, inhibitor dose response (AID 720650)
# Settings: series mostly up to 19.5 µM
row,SMILES,AC50
1,CC1(C)CC(=O)C(C=Nc2ccc(N)cc2)=C(O)C1,inactive
2,CCOC(=O)c1c(C)[nH]c(C)c1C(=O)COC(=O)/C=C/c1ccco1,> 39 µM (inactive)
3,COc1cc(/C=N/NC2=NCCCCC2)ccc1O,inactive
4,Clc1cccc(-c2ccc3ncnc(NCc4cccs4)c3c2)c1,inactive
5,CCc1cc(-c2n[nH]c(C)c2-c2nc(C)cs2)c(O)cc1OC,> 39 µM (inactive)
6,CC12CCC3C(=CCc4cc(O)ccc43)C1CC(=NO)C2O (stereo unspecified),19.4 µM (active)
7,Cc1cc(C)nc(SCC(=O)c2ccc(O)c(O)c2)n1,inactive
8,CC(=O)Nc1ccc(N(C(=O)c2ccco2)C(C(=O)NC2CCCC2)c2cccs2)cc1 (stereo unspecified),inactive
9,Cc1ccc(Cc2c(-c3ccc(C)cc3)nc3ccc(Cl)cn23)cc1,inactive
10,CC(Sc1nc2ccccc2n1C)C(=O)Nc1ccc(N2CCOCC2)cc1 (stereo unspecified),inactive
11,COc1ccc(C(=O)Nc2ccc3c(c2)C(=O)N(C)[C@@H]2CC[C@H](CC(=O)NCC4CC4)O[C@@H]2CO3)cc1,inactive
12,O=C(c1ccccc1)c1coc2ccc(O)c(Cl)c12,12.7 µM (active)
13,NC1=NC[C@H](Cc2ccc(O)cc2)N1CCc1cc(C(F)(F)F)cc(C(F)(F)F)c1,inactive
14,N#Cc1ccc(C(=O)N/N=C/c2cn(CC(=O)O)c3ccccc23)c(F)c1,inactive
15,COc1ccc(Cl)cc1NC(=O)CSc1nnc(-c2ccco2)o1,> 39 µM (inactive)
16,NC(=O)C1(Nc2ccc(-c3ccc(Br)cc3)cc2)CCCC1,inactive
17,Cc1cc(C)c(S(=O)(=O)c2ccc(Cl)cc2C)c(Cl)n1,> 39 µM (inactive)
18,CCOC(=O)N1CCN=C1SCc1ccc(Cl)c(Cl)c1,inactive
19,COc1ccc(C(=O)NC(CC(=O)O)c2cc([N+](=O)[O-])ccc2Cl)c(SC)c1 (stereo unspecified),inactive
20,O=C(NNc1nc2c(F)cc(F)cc2s1)C1COc2ccccc2O1 (stereo unspecified),0.699 µM (active)
21,CCCCNC(=O)C1CCN(S(=O)(=O)c2c(C)noc2/C=C\c2ccc(OC)cc2)CC1,inactive
